In PubChem BioAssay (EPA / NIEHS):
Several values for one entry are separate records, joined by “and”; a condition that tells them apart may be missing. Identical values can stand only once. Records with an inconclusive call do not appear. Where a structure was tested more than once in an assay, its records may differ in their call. Activity calls are given as the source filed them. Rule for the calls: active = hit-call score of the fitted dose curve at least 0.9, where 1 is the maximum; inconclusive = response in the unintended direction; inactive = score below 0.9.

What was measured:
[1] = ATG_M_06_XSP2: Attagene TRANS-FACTORIAL Multi-Species (XSP2) HepG2 Assay for M06 Transcription Factor (Internal Marker) (AID 2283811);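 note: hits are increases in signal above the DMSO baseline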
Outline: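 HepG2, multiplexed reporter transfection; 24 h dosing; AR stimulated with 3 nM 6-alpha-fluorotestosterone + 1.5 nM norgestrel; RNA → RT-PCR → 6-FAM primer extension → HpaI → CE. Positive direction vs DMSO.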

[2] = system: turtle Estrogen Receptor (ERa), gene 101933533; assay: ATG_trERa_XSP2: Attagene TRANS-FACTORIAL Multi-Species (XSP2) HepG2 Assay for turtle Estrogen Receptor (ERa) (AID 2283812);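 note: human HepG2 liver cells transiently expressing turtle ERa-Gal4 chimeric receptor; actives raise reporter signal above DMSO so AC50 reflects agonist activity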
Outline: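 HepG2 cells transiently transfected with GAL4-UAS reporter units expressing turtle ERa-Gal4 chimera. Reporter mRNA measured after 24 h dosing by RT-PCR, fluorescent labelling and capillary electrophoresis; gain of signal fitted versus DMSO.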

[3] = system: turtle Androgen Receptor (AR), gene 101947425; assay: ATG_trAR_XSP2: Attagene TRANS-FACTORIAL Multi-Species (XSP2) HepG2 Assay for turtle Androgen Receptor (AR) (AID 2283815);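 for AC50: potency for gain of reporter signal meaning activation above DMSO baseline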
Outline: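 HepG2 cells transiently transfected with GAL4-UAS reporter units for chimeric NR-Gal4 receptors; 24 h dosing in presence of 3 nM 6-alpha-fluorotestosterone and 1.5 nM norgestrel. Reporter mRNA by RT-PCR and capillary electrophoresis, gain of signal versus DMSO.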

[4] = biological target: chicken Estrogen Receptor (ERa), ESR1 (gene 396099) (UniProt P06212); assay: ATG_chERa_XSP2: Attagene TRANS-FACTORIAL Multi-Species (XSP2) HepG2 Assay for chicken Estrogen Receptor (ERa) (AID 2283817);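 note: actives raise reporter signal above DMSO so AC50 reflects ER activation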
Sequence of chicken Estrogen Receptor (ERa), ESR1 (gene 396099) (P06212 whole entry, looked up, the tested form may be a part): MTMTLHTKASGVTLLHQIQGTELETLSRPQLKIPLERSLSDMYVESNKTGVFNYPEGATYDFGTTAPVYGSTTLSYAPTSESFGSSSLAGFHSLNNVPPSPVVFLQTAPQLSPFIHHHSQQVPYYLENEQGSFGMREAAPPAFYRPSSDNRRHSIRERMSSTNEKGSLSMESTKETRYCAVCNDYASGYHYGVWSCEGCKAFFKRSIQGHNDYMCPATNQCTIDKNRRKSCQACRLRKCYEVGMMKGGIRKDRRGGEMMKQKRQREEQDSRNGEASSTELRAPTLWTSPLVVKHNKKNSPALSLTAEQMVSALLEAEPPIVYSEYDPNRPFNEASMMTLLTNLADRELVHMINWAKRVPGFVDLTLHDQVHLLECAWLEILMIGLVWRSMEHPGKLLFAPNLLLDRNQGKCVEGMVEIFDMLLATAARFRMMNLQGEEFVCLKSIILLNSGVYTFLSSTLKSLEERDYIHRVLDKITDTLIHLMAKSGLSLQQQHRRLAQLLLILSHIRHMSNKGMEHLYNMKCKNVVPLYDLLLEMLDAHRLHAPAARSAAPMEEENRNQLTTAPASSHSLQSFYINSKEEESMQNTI
Outline: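 Transient MRTU transfection of HepG2 → 24 h chemical dosing → TriZol RNA, oligo(dT) RT → PCR, 6-FAM primer extension, HpaI digest → CE quantitation of chicken ERa-Gal4-driven reporter mRNA. Positive direction vs DMSO.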

[5] = system: zebrafish Estrogen Receptor (ER2a), gene 317734; assay: ATG_zfER2a_XSP2: Attagene TRANS-FACTORIAL Multi-Species (XSP2) HepG2 Assay for zebrafish Estrogen Receptor (ER2a) (AID 2283818);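 note: hits raise reporter mRNA so AC50 reflects activation of zebrafish ER2a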
Outline: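 HepG2 cells transiently transfected with GAL4-UAS reporter units and chimeric zebrafish ER2a-Gal4, exposed 24 h; medium contains 3 nM 6-alpha-fluorotestosterone and 1.5 nM norgestrel. Reporter mRNA quantified by RT-PCR, HpaI digestion, capillary electrophoresis; gain versus DMSO.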

[6] = system: chicken Androgen Receptor (AR), gene 422165; assay: ATG_chAR_XSP2: Attagene TRANS-FACTORIAL Multi-Species (XSP2) HepG2 Assay for chicken Androgen Receptor (AR) (AID 2283819);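 note: hits raise reporter mRNA above DMSO so potency is for activation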
Outline: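 HepG2 cells transiently transfected with chicken AR–GAL4 chimeric reporter constructs, stimulated with 3 nM 6-alpha-fluorotestosterone plus 1.5 nM norgestrel, dosed 24 h. Reporter mRNA quantified by RT-PCR and capillary electrophoresis; gain of signal fitted versus DMSO.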

[7] = ATG_M_32_XSP1: Attagene TRANS-FACTORIAL Multi-Species (XSP1) HepG2 Assay for M32 Transcription Factor (Internal Marker) (AID 2283799)
Outline: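 HepG2 cells transiently transfected with multi-species TRANS reporter units, dosed 24 h with 3 nM 6-alpha-fluorotestosterone present. Internal-marker reporter mRNA quantified by RT-PCR and capillary electrophoresis; positive-direction fit versus DMSO.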

[8] = system: zebrafish Peroxisome Proliferator-activated Receptor gamma (PPARg), gene 557037; assay: ATG_zfPPARg_XSP1: Attagene TRANS-FACTORIAL Multi-Species (XSP1) HepG2 Assay for zebrafish Peroxisome Proliferator-activated Receptor gamma (PPARg) (AID 2283801)
Outline: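 HepG2 cells transiently transfected with GAL4-UAS reporter units including a zebrafish PPARg–GAL4 chimera, dosed 24 h with 3 nM 6-alpha-fluorotestosterone present. Reporter mRNA quantified by RT-PCR, FAM labelling, HpaI digestion and capillary electrophoresis; induction versus DMSO.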

[9] = biological target: mouse Peroxisome Proliferator-activated Receptor gamma (PPARg), Pparg (gene 19016) (UniProt P37238); assay: ATG_mPPARg_XSP1: Attagene TRANS-FACTORIAL Multi-Species (XSP1) HepG2 Assay for mouse Peroxisome Proliferator-activated Receptor gamma (PPARg) (AID 2283802)
Outline: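 HepG2 cells transiently transfected with GAL4-UAS reporter units driven by mouse PPARg–GAL4 chimera; 3 nM 6-alpha-fluorotestosterone present. After 24 h dosing, reporter mRNA quantified by RT-PCR, fluorescent labelling and capillary electrophoresis; gain of signal versus DMSO.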

[10] = biological target: Nuclear receptor subfamily 1 group I member 2 (Mus musculus) (UniProt O54915); assay: ATG_mPXR_XSP1: Attagene TRANS-FACTORIAL Multi-Species (XSP1) HepG2 Assay for mouse Pregnane X Receptor (PXR) (AID 2283803)
Sequence of Nuclear receptor subfamily 1 group I member 2 (Mus musculus) (O54915 whole entry, looked up, the tested form may be a part): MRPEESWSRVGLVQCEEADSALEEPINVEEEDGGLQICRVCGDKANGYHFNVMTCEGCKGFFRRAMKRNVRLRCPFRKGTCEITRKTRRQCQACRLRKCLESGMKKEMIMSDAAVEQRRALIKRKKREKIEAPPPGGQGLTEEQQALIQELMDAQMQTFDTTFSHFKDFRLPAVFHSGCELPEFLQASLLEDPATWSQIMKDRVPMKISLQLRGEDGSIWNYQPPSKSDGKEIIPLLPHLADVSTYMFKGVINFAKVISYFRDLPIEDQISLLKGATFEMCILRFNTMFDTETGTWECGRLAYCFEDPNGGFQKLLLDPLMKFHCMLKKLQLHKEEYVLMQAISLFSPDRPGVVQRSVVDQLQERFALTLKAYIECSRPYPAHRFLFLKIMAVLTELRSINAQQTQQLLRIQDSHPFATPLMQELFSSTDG
Outline: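 Transiently transfected HepG2 cells expressing a receptor-Gal4 chimera drive a GAL4-UAS reporter; 3 nM 6-alpha-fluorotestosterone included. Reporter mRNA read 24 h post-dose by RT-PCR and capillary electrophoresis; gain of signal relative to DMSO.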

[11] = system: turtle Thyroid Hormone Receptor, alpha (TRa), gene 101949057; assay: ATG_trTRa_XSP1: Attagene TRANS-FACTORIAL Multi-Species (XSP1) HepG2 Assay for turtle Thyroid Hormone Receptor, alpha (TRa) (AID 2283806)
Outline: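 HepG2 cells transiently transfected with GAL4-UAS reporter units and chimeric receptor-Gal4 constructs, with 3 nM 6-alpha-fluorotestosterone present. Reporter mRNA was quantified 24 h after dosing by RT-PCR, 6-FAM labelling and capillary electrophoresis; gain of signal versus DMSO.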

[12] = biological target: zebrafish Thyroid Hormone Receptor alpha (TRa), thraa (gene 30670) (UniProt Q98867); assay: ATG_zfTRa_XSP1: Attagene TRANS-FACTORIAL Multi-Species (XSP1) HepG2 Assay for zebrafish Thyroid Hormone Receptor alpha (TRa) (AID 2283807)
Sequence of zebrafish Thyroid Hormone Receptor alpha (TRa), thraa (gene 30670) (Q98867 whole entry, looked up, the tested form may be a part): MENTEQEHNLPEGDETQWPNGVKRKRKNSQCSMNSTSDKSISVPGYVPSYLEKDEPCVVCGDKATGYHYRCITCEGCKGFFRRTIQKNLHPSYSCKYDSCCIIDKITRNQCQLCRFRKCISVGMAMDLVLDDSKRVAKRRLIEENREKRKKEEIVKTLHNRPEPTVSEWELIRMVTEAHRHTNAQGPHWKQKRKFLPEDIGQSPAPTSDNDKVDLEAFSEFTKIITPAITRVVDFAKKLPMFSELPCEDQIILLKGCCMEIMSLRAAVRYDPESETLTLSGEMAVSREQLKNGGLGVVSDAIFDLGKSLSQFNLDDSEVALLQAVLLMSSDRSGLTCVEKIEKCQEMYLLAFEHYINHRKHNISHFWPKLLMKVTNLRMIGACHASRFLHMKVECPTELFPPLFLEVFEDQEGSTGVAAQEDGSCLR
Outline: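 HepG2 cells transiently transfected with GAL4-UAS reporter units including a zebrafish TRa–Gal4 chimera, dosed 24 h with 3 nM 6-alpha-fluorotestosterone present. Reporter mRNA quantified by RT-PCR and capillary electrophoresis; gain versus DMSO.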

[13] = biological target: human Thyroid hormone Receptor beta (TRb), THRB (gene 7068) (UniProt P10828); assay: ATG_hTRb_XSP1: Attagene TRANS-FACTORIAL Multi-Species (XSP1) HepG2 Assay for human Thyroid hormone Receptor beta (TRb) (AID 2283808)
Sequence of human Thyroid hormone Receptor beta (TRb), THRB (gene 7068) (P10828 whole entry, looked up, the tested form may be a part): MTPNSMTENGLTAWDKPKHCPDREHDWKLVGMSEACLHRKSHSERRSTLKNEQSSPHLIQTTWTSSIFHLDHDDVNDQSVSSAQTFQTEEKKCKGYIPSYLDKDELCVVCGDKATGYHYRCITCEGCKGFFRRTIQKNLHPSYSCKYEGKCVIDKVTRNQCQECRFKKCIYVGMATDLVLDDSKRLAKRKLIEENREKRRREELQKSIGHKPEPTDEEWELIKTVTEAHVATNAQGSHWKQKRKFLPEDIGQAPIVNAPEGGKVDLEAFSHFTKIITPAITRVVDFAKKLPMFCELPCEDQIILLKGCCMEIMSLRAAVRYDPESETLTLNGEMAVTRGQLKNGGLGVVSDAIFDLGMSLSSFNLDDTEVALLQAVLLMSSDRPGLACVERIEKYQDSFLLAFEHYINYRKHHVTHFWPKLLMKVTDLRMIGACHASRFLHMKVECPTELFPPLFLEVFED
Outline: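 HepG2 cells transiently transfected with reporter units driving GAL4-UAS reporters for chimeric NR-Gal4 proteins; 24 h chemical exposure with 3 nM 6-alpha-fluorotestosterone present. Reporter mRNA quantified by RT-PCR and capillary electrophoresis, gain of signal versus DMSO.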

[14] = biological target: zebrafish Thyroid Hormone Receptor beta (TRb), thrb (gene 30607) (UniProt Q9PVE4); assay: ATG_zfTRb_XSP1: Attagene TRANS-FACTORIAL Multi-Species (XSP1) HepG2 Assay for zebrafish Thyroid Hormone Receptor beta (TRb) (AID 2283809)
Sequence of zebrafish Thyroid Hormone Receptor beta (TRb), thrb (gene 30607) (Q9PVE4 whole entry, looked up, the tested form may be a part): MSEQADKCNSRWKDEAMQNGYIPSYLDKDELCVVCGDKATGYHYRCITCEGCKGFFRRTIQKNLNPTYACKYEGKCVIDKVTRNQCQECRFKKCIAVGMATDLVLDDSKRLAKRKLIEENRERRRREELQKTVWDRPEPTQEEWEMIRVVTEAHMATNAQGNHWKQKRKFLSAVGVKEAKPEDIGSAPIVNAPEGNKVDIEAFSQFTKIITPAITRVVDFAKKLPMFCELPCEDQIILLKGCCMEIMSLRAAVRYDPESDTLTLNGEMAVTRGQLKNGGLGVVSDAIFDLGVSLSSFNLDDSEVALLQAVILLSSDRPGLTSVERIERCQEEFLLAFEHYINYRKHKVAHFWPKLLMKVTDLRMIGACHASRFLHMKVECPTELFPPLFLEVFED
Outline: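 HepG2 cells transiently transfected with multiplexed GAL4-UAS reporter units expressing chimeric zebrafish TRb–Gal4. Dosed 24 h with 3 nM 6-alpha-fluorotestosterone present; reporter mRNA measured by RT-PCR, HpaI digestion and capillary electrophoresis; gain of signal versus DMSO.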

[15] = ATG_XTT_Cytotoxicity_XSP1: Cytotoxicity Assessment in the Attagene TRANS-FACTORIAL Multi-Species (XSP1) HepG2 Assay (AID 2283810)
Outline: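 XTT viability readout taken at 24 hours post-dosing in HepG2 liver cells co-treated with 3 nM 6-alpha-fluorotestosterone. Signal loss relative to DMSO controls reflects cytotoxicity.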

[16] = biological target: GAL4 Transcription Factor (Internal Marker), GAL4 (gene 855828) (UniProt P04386); assay: ATG_GAL4_XSP2: Attagene TRANS-FACTORIAL Multi-Species (XSP2) HepG2 Assay for GAL4 Transcription Factor (Internal Marker) (AID 2283814);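 note: GAL4 reporter mRNA background control in MRTU transfected cells not a receptor target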
Sequence of GAL4 Transcription Factor (Internal Marker), GAL4 (gene 855828) (P04386 whole entry, looked up, the tested form may be a part): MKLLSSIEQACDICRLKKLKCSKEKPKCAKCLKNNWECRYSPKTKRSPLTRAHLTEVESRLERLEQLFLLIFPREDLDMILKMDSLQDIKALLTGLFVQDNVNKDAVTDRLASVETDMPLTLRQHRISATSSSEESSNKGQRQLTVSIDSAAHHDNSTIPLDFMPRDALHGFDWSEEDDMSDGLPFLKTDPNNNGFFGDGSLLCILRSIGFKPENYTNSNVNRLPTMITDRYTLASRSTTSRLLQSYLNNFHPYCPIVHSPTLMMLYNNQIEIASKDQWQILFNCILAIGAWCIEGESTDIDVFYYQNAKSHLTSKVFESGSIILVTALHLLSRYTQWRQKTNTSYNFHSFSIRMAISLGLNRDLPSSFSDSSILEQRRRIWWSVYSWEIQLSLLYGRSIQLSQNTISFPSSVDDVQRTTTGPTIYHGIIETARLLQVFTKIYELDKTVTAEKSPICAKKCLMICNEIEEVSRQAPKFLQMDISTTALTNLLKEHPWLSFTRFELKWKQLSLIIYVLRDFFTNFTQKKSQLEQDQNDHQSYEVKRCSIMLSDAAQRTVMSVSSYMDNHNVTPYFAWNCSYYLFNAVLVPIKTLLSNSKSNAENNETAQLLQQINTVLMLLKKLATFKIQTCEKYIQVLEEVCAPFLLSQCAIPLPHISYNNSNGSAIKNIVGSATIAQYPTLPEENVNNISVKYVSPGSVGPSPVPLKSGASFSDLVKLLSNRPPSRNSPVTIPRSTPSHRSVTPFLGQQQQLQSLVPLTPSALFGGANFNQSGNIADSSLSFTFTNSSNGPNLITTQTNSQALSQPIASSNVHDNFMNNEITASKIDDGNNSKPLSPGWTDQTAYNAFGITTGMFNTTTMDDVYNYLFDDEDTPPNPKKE
Outline: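 HepG2 cells transiently transfected with GAL4-UAS reporter units, stimulated with 3 nM 6-alpha-fluorotestosterone plus 1.5 nM norgestrel, dosed 24 h. Reporter mRNA by RT-PCR/capillary electrophoresis; gain-of-signal fit versus DMSO, background control.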

[17] = biological target: Peroxisome proliferator-activated receptor gamma (Homo sapiens) (UniProt P37231); assay: ATG_hPPARg_XSP1: Attagene TRANS-FACTORIAL Multi-Species (XSP1) HepG2 Assay for human Peroxisome Proliferator-activated Receptor gamma (PPARg) (AID 2283800)
Outline: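 HepG2 cells transiently transfected with GAL4-UAS reporter units carrying chimeric NR-Gal4 proteins; 3 nM 6-alpha-fluorotestosterone present. After 24 h dosing, reporter mRNA quantified by RT-PCR and capillary electrophoresis; gain of signal relative to DMSO.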

[18] = biological target: human Thyroid hormone Receptor alpha (TRa), THRA (gene 7067) (UniProt P10827); assay: ATG_hTRa_XSP1: Attagene TRANS-FACTORIAL Multi-Species (XSP1) HepG2 Assay for human Thyroid hormone Receptor alpha (TRa) (AID 2283805)
Sequence of human Thyroid hormone Receptor alpha (TRa), THRA (gene 7067) (P10827 whole entry, looked up, the tested form may be a part): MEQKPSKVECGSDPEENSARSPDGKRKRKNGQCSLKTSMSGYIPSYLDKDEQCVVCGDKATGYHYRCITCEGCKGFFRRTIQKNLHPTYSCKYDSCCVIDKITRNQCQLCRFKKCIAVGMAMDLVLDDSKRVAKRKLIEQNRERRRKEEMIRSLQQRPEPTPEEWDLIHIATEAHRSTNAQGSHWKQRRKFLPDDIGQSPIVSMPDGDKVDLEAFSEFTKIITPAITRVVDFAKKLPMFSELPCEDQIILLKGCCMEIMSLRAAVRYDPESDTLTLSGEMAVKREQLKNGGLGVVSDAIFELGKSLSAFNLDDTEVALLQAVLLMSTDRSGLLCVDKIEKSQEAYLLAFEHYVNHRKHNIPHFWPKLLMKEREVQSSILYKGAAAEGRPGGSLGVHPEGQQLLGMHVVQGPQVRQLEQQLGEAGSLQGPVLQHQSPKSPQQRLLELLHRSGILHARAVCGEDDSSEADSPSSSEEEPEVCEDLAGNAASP
Outline: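 HepG2 cells transiently transfected with GAL4-UAS reporter units expressing chimeric NR-Gal4 proteins, dosed 24 hours with 3 nM 6-alpha-fluorotestosterone present. Reporter mRNA measured by RT-PCR and capillary electrophoresis; gain of signal fitted versus DMSO.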

[19] = biological target: Estrogen receptor beta (Homo sapiens) (UniProt Q92731); assay: ATG_hERb_XSP2: Attagene TRANS-FACTORIAL Multi-Species (XSP2) HepG2 Assay for human Estrogen Receptor (ERb) (AID 2283813);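 note: actives raise reporter mRNA above DMSO so AC50 reflects agonist induction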
Sequence of Estrogen receptor beta (Homo sapiens) (Q92731 whole entry, looked up, the tested form may be a part): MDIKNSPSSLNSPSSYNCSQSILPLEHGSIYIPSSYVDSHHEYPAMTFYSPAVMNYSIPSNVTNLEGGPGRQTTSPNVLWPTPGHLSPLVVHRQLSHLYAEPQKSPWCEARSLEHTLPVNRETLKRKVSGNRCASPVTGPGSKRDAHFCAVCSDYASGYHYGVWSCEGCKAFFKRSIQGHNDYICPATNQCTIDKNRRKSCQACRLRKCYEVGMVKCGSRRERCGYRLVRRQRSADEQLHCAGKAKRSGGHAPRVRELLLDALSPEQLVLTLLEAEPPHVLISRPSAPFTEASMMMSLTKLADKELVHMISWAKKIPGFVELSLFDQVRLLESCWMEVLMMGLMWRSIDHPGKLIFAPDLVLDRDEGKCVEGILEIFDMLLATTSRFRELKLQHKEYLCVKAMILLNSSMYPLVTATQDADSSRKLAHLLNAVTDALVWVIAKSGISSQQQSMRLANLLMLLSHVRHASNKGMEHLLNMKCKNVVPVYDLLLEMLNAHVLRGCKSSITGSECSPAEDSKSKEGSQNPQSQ
Outline: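 HepG2 cells transiently transfected with GAL4-UAS reporter units and chimeric human ERb-Gal4, 24 h exposure. Reporter mRNA quantified by RT-PCR with FAM labelling, HpaI digestion and capillary electrophoresis; gain of signal versus DMSO.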

[20] = biological target: frog Thyroid hormone Receptor alpha (TRa), thra-a (gene 397942) (UniProt P15204); assay: ATG_frTRa_XSP1: Attagene TRANS-FACTORIAL Multi-Species (XSP1) HepG2 Assay for frog Thyroid hormone Receptor alpha (TRa) (AID 2283804)
Sequence of frog Thyroid hormone Receptor alpha (TRa), thra-a (gene 397942) (P15204 whole entry, looked up, the tested form may be a part): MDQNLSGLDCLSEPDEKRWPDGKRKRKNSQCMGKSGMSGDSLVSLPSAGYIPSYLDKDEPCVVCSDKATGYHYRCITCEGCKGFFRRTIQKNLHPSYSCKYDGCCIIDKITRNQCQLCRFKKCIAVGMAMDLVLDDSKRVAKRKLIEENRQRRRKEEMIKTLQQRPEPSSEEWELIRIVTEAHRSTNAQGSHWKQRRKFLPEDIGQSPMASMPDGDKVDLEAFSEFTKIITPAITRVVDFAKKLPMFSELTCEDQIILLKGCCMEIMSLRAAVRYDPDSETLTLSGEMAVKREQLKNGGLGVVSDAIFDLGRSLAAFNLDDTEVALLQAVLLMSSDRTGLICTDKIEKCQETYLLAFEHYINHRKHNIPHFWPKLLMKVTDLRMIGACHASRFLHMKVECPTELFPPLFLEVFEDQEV
Outline: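 HepG2 cells transiently transfected with frog TRa-GAL4 chimeric reporter units, dosed 24 hr with 3 nM 6-alpha-fluorotestosterone present; reporter mRNA quantified by RT-PCR, fluorescent labelling and capillary electrophoresis, gain of signal versus DMSO.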

Measured: AC50

CC(c1ccc(O)cc1)(c1ccc(O)cc1)c1ccc(O)cc1
inactive: [1] | [2] | [3] | [4] | [5] | [6]
active: [6] 0.314 µM

ClC(Cl)=C(c1ccc(Cl)cc1)c1ccc(Cl)cc1
active: [2] 10 µM | [4] 3.27 µM
inactive: [7] | [8] | [9] | [10] | [11] | [12] | [13] | [14] | [15] | [5]

Cc1cc(-c2ccc(N)c(C)c2)ccc1N
inactive: [16]
active: [2] 6.32 µM and 13.2 µM | [4] 7.48 µM and 27.1 µM and 17.7 µM | [5] 4.47 µM and 11 µM and 6.8 µM

Clc1ccc(C(c2ccccc2Cl)C(Cl)(Cl)Cl)cc1 (stereo not given)
active: [10] 2.03 µM | [2] 1.14 µM | [4] 0.656 µM | [5] 1.58 µM
inactive: [7] | [17] | [18] | [11] | [12] | [13] | [14] | [15] | [1] | [19]

CC(C)(O)C(=O)Nc1ccc([N+](=O)[O-])c(C(F)(F)F)c1
inactive: [8] | [10] | [20] | [12] | [15] | [1] | [2] | [19] | [16] | [4] | [5]
active: [18] 50 µM | [11] 30.6 µM | [13] 18.2 µM | [14] 50 µM

Oc1ccc(C(c2ccc(O)cc2)(C(F)(F)F)C(F)(F)F)cc1
inactive: [7] | [10] | [20] | [18] | [11] | [12] | [13] | [14] | [19] | [16] | [4] | [6]
active: [9] 33.4 µM | [13] 62.3 µM | [15] 81.2 µM | [2] 0.226 µM | [4] 0.233 µM | [5] 101 nM and 587 nM

C[C@]12CCC(=O)C=C1CC[C@@H]1[C@@H]2CC[C@@]2(C)[C@H]1CC[C@]2(C)O
inactive: [10] | [20] | [18] | [11] | [12] | [13] | [14] | [15] | [1]
active: [2] 0.0021 µM | [3] 0.00341 µM | [4] 0.00203 µM | [5] 0.0025 µM | [6] 0.000725 µM

C[C@]12CCC(=O)C=C1CC[C@@H]1[C@@H]2CC[C@]2(C)C(=O)CC[C@@H]12
active: [10] 2.3 µM | [2] 12.9 nM and 12 nM | [19] 0.0192 µM | [3] 2.08 µM | [4] 9.2 nM and 10.8 nM | [5] 28.2 nM and 100 nM | [6] 0.379 µM
inactive: [7] | [17] | [8] | [20] | [18] | [11] | [12] | [13] | [14] | [15] | [1] | [19] | [3] | [6]

CC(C)(c1ccccc1)c1ccc(O)cc1
active: [2] 0.516 µM | [19] 0.531 µM | [4] 1.15 µM
inactive: [7] | [17] | [8] | [9] | [10] | [18] | [11] | [12] | [13] | [14] | [15] | [1] | [5]

CCC(=O)O[C@H]1CC[C@H]2[C@@H]3CCC4=CC(=O)CC[C@]4(C)[C@H]3CC[C@]12C
inactive: [1] | [19] | [3] | [6]
active: [2] 17.3 nM and 5.27 nM | [4] 12.6 nM and 25.4 nM | [5] 27.7 nM and 13.2 nM | [6] 0.0247 µM

c1cc2ccc3cccc4ccc(c1)c2c34
active: [2] 167 µM and 27.8 µM | [4] 13.9 µM and 25.4 µM
inactive: [16] | [5]

CCOC(=O)C(O)(c1ccc(Cl)cc1)c1ccc(Cl)cc1
inactive: [1] | [2] | [19] | [4] | [5]
active: [2] 6.68 µM | [4] 8.82 µM
